A selection: hits, their analogues and other compounds. The true share with any hit is near 3.7%.
Wnt bcat act: Wnt/beta-catenin pathway activators, primary screen, cell-based, plate reader, single point; Wnt/beta-catenin reporter cell assay, activator; activation, % at 9.35 µM; 300,000 tested, 1.2% active; in the data active = activation above about 30%, passing the limit was not always enough; inconclusive = no clear call, values can overlap the other calls;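 also: 0% = neutral control wells and 100% = positive control wells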
esBAF inh: Bmi1 luciferase reporter increase in mESCs, primary screen, esBAF inhibitor project, mouse ES cells, Bmi1 luciferase knock-in, single point. 350,000 tested, 2% active. AID 602393, 2012. reporter increase, % at 12.5 µM. 24 h; 100% = twice the neutral-well signal; in the data active = activation above about 40%; inconclusive = no clear call, values can overlap the other calls;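 also: 0% = median of the plate's neutral control wells and 100% = double that signal; a rise in the Bmi1 reporter signal indicates esBAF inhibition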
Ecoli rRNA inh: reduced GFP signal of wild-type E. coli, primary screen, bacterial rRNA inhibitor project, GFP/RFP fluorescence, OD600, single point; 350,000 tested, 1.6% active; E. coli WT GFP vs humanized-ribosome RFP mutants, 24 h; stronger effect = lower value; DMSO median 0, no signal -100; GFP signal change (wild-type ribosome), % (no concentration beside the values);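 active = significant combined selectivity score with lowered wild-type GFP, culture density cut under 30%, mutant RFP and density less affected; inactive = any of these conditions unmet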
MLL AF4-AF9 inh: inhibitors of AF4 peptide binding to AF9, primary screen, biochemical, AlphaScreen, biotin-AF4 peptide, FLAG-AF9, single point | Protein AF-9 (Homo sapiens), P42568 | 350,000 tested, 0.47% active | inhibition, % at 10 µM | AID 651704, 2012;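 active = every replicate reaching a set inhibition limit, whatever the replicate mean, cut at about 25% in these data; inconclusive = mean inhibition reaches that limit but some replicates miss it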;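 also: 0% = plate neutral control median and 100% = total signal loss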
Target sequence (P42568 whole entry, looked up): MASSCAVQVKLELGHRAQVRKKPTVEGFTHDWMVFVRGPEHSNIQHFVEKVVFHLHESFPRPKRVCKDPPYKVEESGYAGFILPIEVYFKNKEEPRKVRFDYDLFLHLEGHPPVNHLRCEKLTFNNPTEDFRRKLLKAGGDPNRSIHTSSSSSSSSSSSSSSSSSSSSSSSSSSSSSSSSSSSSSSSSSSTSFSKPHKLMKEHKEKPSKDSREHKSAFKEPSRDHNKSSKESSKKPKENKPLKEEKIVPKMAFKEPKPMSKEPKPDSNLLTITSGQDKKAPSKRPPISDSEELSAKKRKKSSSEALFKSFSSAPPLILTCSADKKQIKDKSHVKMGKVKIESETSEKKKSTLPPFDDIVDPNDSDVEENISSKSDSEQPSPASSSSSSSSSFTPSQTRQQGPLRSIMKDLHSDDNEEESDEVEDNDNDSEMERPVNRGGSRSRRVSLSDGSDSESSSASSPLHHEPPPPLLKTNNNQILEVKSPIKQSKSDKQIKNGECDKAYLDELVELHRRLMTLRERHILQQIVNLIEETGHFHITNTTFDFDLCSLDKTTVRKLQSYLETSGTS
MITF act: activators of MITF-driven TRPM1 promoter reporter, primary screen, cell-based, SK-MEL-5, luciferase, single point; SK-MEL-5 TRPM1-promoter luciferase, 24 h; % of positive control, neutral wells = 0; activation, % at 12.5 µM; 300,000 tested, 0.75% active; AID 588334, 2011;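 active = mean activation of at least 80% with every replicate also reaching 80%; inconclusive = mean reaches 80% but some replicate falls short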;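 also: 0% = neutral control wells and 100% = parthenolide positive control wells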
AID977621: growth inhibition of wild-type GFP E. coli, dose response, H69 mutant RFP, cherry-pick | E. coli wild-type GFP strain growth, fluorescence, 24 h | activity change, negative = inhibition at 50 µM | shares compounds with Ecoli rRNA inh | 1,900 tested, under 10 active;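 active = Wild-type ribosome reporter drop at least double the humanized mutant ribosome reporter drop, growth loss under a set limit; inconclusive = no clear call, values can overlap the other calls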;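 also: wild-type GFP and H69 mutant RFP strains grown together 50/50 in each well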
AID977628: E. coli growth inhibition, wild-type GFP versus h24 humanized RFP strain, dose response, h24 mutant RFP vs wild-type GFP, cherry-pick. shares compounds with Ecoli rRNA inh. E. coli WT GFP strain growth, fluorescence, 24 h. activity change, negative = inhibition at 50 µM. 1,900 tested, under 10 active;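 active = compound lowering the normal-ribosome reporter at least twice as much as the humanized-ribosome reporter, growth loss under a set limit; inconclusive = no clear call, values can overlap the other calls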;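 also: wild-type GFP and h24 humanized RFP strains co-cultured 1 to 1 per well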
* = called active by the depositor.

`O=C(O)CCCCCCCCc1cn(CC2CCCCC2)nn1` gave Wnt bcat act -2, esBAF inh -26, Ecoli rRNA inh -21*, MLL AF4-AF9 inh 0, MITF act -6 and AID977621 inconclusive.
Screening COc1ccc(NC(=O)CCC(=O)N(Cc2ccc(OC)c(OC)c2)c2nccs2)cc1 returned MITF act 2.
For O=C(NCc1cccs1)c1ccc(Cl)c(S(=O)(=O)N2CCCC2)c1 the results were Wnt bcat act -2, esBAF inh 1, Ecoli rRNA inh -19*, MLL AF4-AF9 inh 0, MITF act 1 and AID977628 0.26.
`CC1(c2ccc3ccccc3c2)NC(=O)N(CC(=O)N2CCN(c3ccccc3O)CC2)C1=O` (stereo not given) gave Wnt bcat act -2, esBAF inh -1, Ecoli rRNA inh -20*, MLL AF4-AF9 inh -1, MITF act -7, AID977621 -4.6 and AID977628 -6.5.
`CNC[C@H]1OCCCC[C@@H](C)Oc2ccc(NC(=O)Nc3cccc4ccccc34)cc2C(=O)N([C@@H](C)CO)C[C@H]1C` gave esBAF inh -7, Ecoli rRNA inh -25*, MLL AF4-AF9 inh 10 and AID977628 inconclusive.
CCOc1cc(N2CCOCC2)c(OCC)cc1NC(=O)CN1CCc2ccccc2C1 was read as MITF act 4.
For CCN(CC)S(=O)(=O)c1cccc(NC(=O)CNc2cccc(S(=O)(=O)N3CCCC3)c2)c1 the results were Wnt bcat act -6, esBAF inh -26, Ecoli rRNA inh -23*, MLL AF4-AF9 inh 1, MITF act -45 and AID977621 -24.
Screening CCC(CO)Oc1cc(NC(=O)c2ccccc2F)c2ncn(C(C)C)c2c1 (stereo not given) returned Wnt bcat act -1, esBAF inh 7, Ecoli rRNA inh -20*, MITF act 7 and AID977628 inconclusive.
Screening C[C@@H]1CN([C@@H](C)CO)C(=O)c2cc(NC(=O)Nc3cccc4ccccc34)ccc2O[C@@H](C)CCCCO[C@@H]1CN(C)C returned esBAF inh -1, Ecoli rRNA inh -5, AID977621 -2 and AID977628 inconclusive.
Cn1ccc2cc(-c3ccc4ncnc(NCc5cccs5)c4c3)ccc21 was read as Wnt bcat act -7, esBAF inh 13, Ecoli rRNA inh -24*, MLL AF4-AF9 inh 1, MITF act -38, AID977621 inconclusive and AID977628 -11.
CSc1nc2ccc(NS(=O)(=O)c3ccc([N+](=O)[O-])cc3)cc2s1 was read as Wnt bcat act 0, Ecoli rRNA inh -22*, AID977621 -14 and AID977628 -7.9.
`Cc1ccccc1S(=O)(=O)N1C[C@H]2CON(C)[C@H]2C[C@H]1c1cccc(-c2ccc(C#N)cc2)c1` gave Wnt bcat act -5, esBAF inh 3, Ecoli rRNA inh -18*, MLL AF4-AF9 inh 0, MITF act -6 and AID977621 inconclusive.
For CC(C)CNC(=S)N1CCC(Cc2ccccc2)CC1 the results were Wnt bcat act -3, esBAF inh -6, Ecoli rRNA inh 8, MLL AF4-AF9 inh -2 and MITF act -13.
O=C(O)CCn1c(SCc2cccc3ccccc23)nc2ccccc21 was read as esBAF inh 39, Ecoli rRNA inh -16*, AID977621 -11 and AID977628 inconclusive.
`O=C(Nc1ccc(C(=O)c2ccccc2)cc1)c1ccccc1` gave Wnt bcat act 51*, esBAF inh 61*, Ecoli rRNA inh -22*, MLL AF4-AF9 inh -1, MITF act 127* and AID977621 -3.3.
COc1ccc(NC(=O)c2c(F)c(F)c(F)c(F)c2F)cc1Cl was read as esBAF inh -3 and MITF act -1.
`CCOC(=O)c1c(C)[nH]c(C)c1S(=O)(=O)N(C)CC(=O)Nc1cccc(F)c1` gave Wnt bcat act -2, esBAF inh -3, Ecoli rRNA inh -9, MLL AF4-AF9 inh -1 and MITF act 5.
For c1cc2cc(-c3c(-c4ccc5c(c4)OCO5)noc3-c3ccsc3)ccc2[nH]1 the results were Wnt bcat act 33*, esBAF inh 55*, Ecoli rRNA inh -13*, MLL AF4-AF9 inh -1, MITF act 42, AID977621 -10 and AID977628 -9.6.
Screening COc1cccc(C(=O)Nc2nc3ccccc3[nH]2)c1 returned MITF act -24.
Screening COc1ccc(-c2csc3ncn(-c4ccc(C)cc4)c(=O)c23)cc1OC returned Wnt bcat act -1, esBAF inh -13, Ecoli rRNA inh -23*, MLL AF4-AF9 inh 2, MITF act -7 and AID977621 inconclusive.
For O=C(Nc1ccccc1)c1ccc(F)cc1F the results were Wnt bcat act 10, esBAF inh 37, Ecoli rRNA inh 20, MLL AF4-AF9 inh 0 and MITF act 63.
Screening C[C@@H]1CN([C@@H](C)CO)S(=O)(=O)c2ccc(C#Cc3cccc(F)c3)cc2O[C@@H]1CN(C)S(=O)(=O)c1ccccc1F returned esBAF inh -1, Ecoli rRNA inh 6 and MLL AF4-AF9 inh -3.
Screening CCN(CC)CC(=O)Nc1sc2c(c1C(=O)c1ccccc1OC)CCC2 returned Wnt bcat act -6, Ecoli rRNA inh -22*, MLL AF4-AF9 inh 10, MITF act 4, AID977621 3 and AID977628 -9.9.
`O=C1COc2cc(S(=O)(=O)CCC(=O)N3CCCCC3)c(Cl)cc2N1` gave Wnt bcat act -1, esBAF inh -2, Ecoli rRNA inh 0 and MLL AF4-AF9 inh -5.
For CO[C@H]1CN(C)C(=O)c2cc(NC(=O)C3CC3)ccc2OC[C@@H](C)N(C(=O)Cc2ccccn2)C[C@H]1C the results were esBAF inh -4, Ecoli rRNA inh -2 and MLL AF4-AF9 inh -9.
Screening O=C(NC1CC1)c1ccc(CSCc2ccc(Cl)cc2)o1 returned Wnt bcat act 6, esBAF inh 14, Ecoli rRNA inh -8 and MLL AF4-AF9 inh 2.

Screening results: PubChem, Broad Institute
